Experimental data reported in the supplement of paper PMC12632987.
Over roughly 4,500 sequences, “median log2 fold change of GCK-ALFA target abundance (FLAG IP / Myc IP barcode read proportion)” has its median near 0.078; the lowest 2% begin near -0.6. Only a selection was taken, and the lowest values are over-represented in it overall.

B1: GBRAP_125_3054 (protein)
chain: NLEEAIEALAELGKILGLSEEEVEELRKLAEKYGVKGTLYALLLAEGEEELAELVAKLTEEEVIEVLKRLLEYIKSHPNITKEEALEKLKELAEEALAKK
B2: GBRAP_117_2592 (protein)
chain: SATREAARAKIRATVAEVEALFKELAGLSPEEQAEALAAMRERVKAVLREVIEELGEEEAEELLDEALLDTDAETYFFLESVREDTLEELEEEEEEEERE
B3: GBRAP_52_6014 (protein)
chain: MRERLRAFVDEVLALVRAGKEEEARALIEELVASLNEEEIELLIDVLAERAAAARPEDQEAVWRLAEMLAEALEEAGVDEALADDLLARVAAALYAAEQA
B4: GBRAP_83_6975 (protein)
chain: AEEIVVAAPADRVEEAVEIAIDLAKEEGKKVTLEILTTPEQRERVLEAVERLLKEVPNIEIVVVLRGATKEEAEELEKELKEIAKELGVNADIEVLIEEP
B5: GBRAP_26_5451 (protein)
chain: MEELLERFRERLERAADELLDPETAALLKVAVDDIIALAELELEEANGDLEKELEIVEEMLEDLEEELEDLEVPEEVREKLLEIAREEAEEIKKALKEER
B6: GBRAP_26_5452 (protein)
chain: MEEKLEALRDRLVELADELLDPETAALLKVEVDNIVALAELELEEANGDLEKELAVVEEMLEDLEEALDDLEVPEEVKEKLLEAAREAAEEIKEYLKKKS
B7: GBRAP_52_5986 (protein)
chain: MKEEAKKIAEELVKLMLEGKEEEAEKLMKEIAENKSQEFILMVMEELAKMAKTATPEEVDAIVDTALMLGDIALEAGFDEAEIDDAEARVAAAAVENLKK
B8: GBRAP_64_6489 (protein)
chain: MEEIEESLEELLKLVEELLEAVKDLSEELQKKVEEVKRLVEEAKTASLEERLDLTVEAAKLLNEILKNPELTEEQKELAGLALDKASELAWLLFEAEEEE
B9: GBRAP_11_2748 (protein)
chain: KKEKLKEIAKAAEELAALLDKLIAEGVDNAELQAAAEKALKELAELVEKYGDESLKKLVAIIQEEFAQAKADPATAEAHWRNALAAARVLAGQVLLEIEE
B10: GBRAP_160_4544 (protein)
chain: KEKVEEAIKDIDERAAFVKSLVGKVSTEELINFFDVEVGSFIMELEELGLLTDELGEEIDKIADETKATLKANPNASDEEKKALIDEAAEKIKEAILKHS
B11: GBRAP_26_5425 (protein)
chain: LDEAVERAIERISAAAAELLDPETAAAVRAVVTDELLEAEEEIEEEDLSEEEVEELLEEVLEEIEEDLEELGVPAEKRARLVAVAEEELEEVLEEWKEER
B12: GBRAP_78_6625 (protein)
chain: EIKKLLEKALKKVEEAAKLATKIPSEEGIEILDHLIDAFEYIEEAIEEGGDLEKLEKALKHLEEALKEIEKLNNPELEELKKLVKEAIKLLKKAIELKKK
B13: GBRAP_39_5692 (protein)
chain: EEEEEDEDVVSYLQALAAGRLYETGKSLEEAYKEAKKILEEEAKRHPELKELLEELIKLADEKGEEAKEVLIGIAVLIEEGTPLEEIKEHIEKAINYFKK
B14: GBRAP_11_2756 (protein)
chain: KKEKLKEMAELAEKAAELVKKLLEEGVDNEELQEELEKVLKELKKLVKEYGDEADKKLVEIAEELWKKAKEDEENKEQYYKELLATLRVLSGDFLLEYEE
B15: GBRAP_160_4385 (protein)
chain: AAALAALAKEIEALRKEFEEEAKDLNTEETRTLAIGVLAEVAALAWENEAISEETKDKIFAIIDEAIEELKANKDAPPEEIVAITTEAFDKIIALVKAEA
B16: GBRAP_160_4108 (protein)
chain: SAGAEAILADFREVFAEVLELWDEVSPEELVAYYEVETGSVIMDAMENYGLSDETADRLLDIRDEAAARLLAHGNVSREEVERILAEALARIEAAVAAAA
B17: GBRAP_9_7157 (protein)
chain: MEELIEKVEEVIEDMLEEIKEVVPEEVKPAVEKRREEVKKRLEELGEDENATEEEIIEEAERLVRETLEEMKKLVDPETAKIVEAIALTAELEIEEIGEE
B18: GBRAP_184_5064 (protein)
chain: KIYEETIEVTNLEEAKEKMKELKEKIKNFKGDLIVHLKLPEFNKEIVKAILDELAEIKKAGYAKNITLGIDADTTEEEVDFLISTADEKGINVVVALREE
B19: GBRAP_160_4175 (protein)
chain: SEKLEEAEKKIKEIFEEAYKMMEGESAEERAAIVAVAFGEIILYLEEKGLLTDETEAKIDEIEDEAVEYILENPDLTEEELRELLEESAEKIIKALKENS
B20: GBRAP_160_4178 (protein)
chain: SEKIEEAEEEIEEIFEEAYEMMKGQTAEERAAIVDVAFGEIILYLEEKGLLTDETEAKIDEIRDETVSYILANPDLTDEELRELLEEAAEEIIEALRENS

Molecular target: GABARAP, O95166
Experiment: median log2 fold change of GCK-ALFA target abundance (FLAG IP / Myc IP barcode read proportion) (log2 ratio); each designed protein is fused to an ALFA-tag nanobody in HEK293 cells to bring the named protein to FLAG-tagged glucokinase (GCK); Myc marks an untargeted standard; higher = target protein stabilised (more abundant)
Conditions: target protein: 3xFLAG-MCP-GCK-ALFA reporter; HEK293 landing pad (RPLP)
Outline: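 An ALFA-nanobody-fused binder library was recombined into HEK293 landing-pad cells and induced with 2 μg mL^−1 doxycycline. Cells were transfected with a plasmid expressing a FLAG-tagged target and a Myc-tagged standard. After 48 h, lysates underwent anti-FLAG and anti-Myc immunoprecipitation, and circular RNA barcodes were reverse transcribed, amplified and sequenced. Target abundance is the per-binder median log2 ratio of FLAG to Myc barcode read proportions. Barcodes needed ≥10^−7 proportion in both replicates, binders ≥3 barcodes per replicate, and a 10^−6 pseudocount was added; the two replicates were pooled.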

Sequence of GABARAP, O95166 (O95166 whole entry, the tested form may be a part): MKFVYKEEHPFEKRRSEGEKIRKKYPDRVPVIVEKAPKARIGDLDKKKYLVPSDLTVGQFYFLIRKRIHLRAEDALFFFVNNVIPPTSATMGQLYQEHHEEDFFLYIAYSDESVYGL

Binder	median log2 fold change
B1	-1.42
B2	0.191
B3	-0.157
B4	0.0242
B5	-1.2
B6	-0.454
B7	-0.152
B8	0.0238
B9	0.194
B10	0.0163
B11	-0.608
B12	0.283
B13	0.284
B14	0.0874
B15	-0.171
B16	-0.764
B17	-0.11
B18	0.127
B19	-0.178
B20	-0.598
